Assay results as given in PubChem BioAssay (NCI).
Compounds without any hit were thinned out: in the full panel of roughly 79,000, 15% have a hit. Active and inactive are the calls of the source. Cut-off read from the data, not from the text of the source: active = growth inhibition above about 70%; inactive = the rest.

What was measured:
[1] = NCI Yeast Anticancer Drug Screen. Data for the rad50 strain (AID 155);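 note: 0% = growth of vehicle-only cultures of the same strain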; settings: S. cerevisiae rad50 strain growth inhibition; at 50.0 µM; stronger effect = higher value
Outline: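 Relative growth inhibition (compound vs vehicle) was measured in yeast with a defined repair-gene alteration.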

[2] = NCI Yeast Anticancer Drug Screen. Data for the mec2-1 strain (AID 157); settings: S. cerevisiae mec2-1 strain, at 50.0 µM, stronger effect = higher value
Outline: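 Growth inhibition is read against vehicle-treated controls after compound exposure of the mec2-1 yeast strain, which is defective in DNA damage repair or cell cycle control.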

[3] = NCI Yeast Anticancer Drug Screen. Data for the sgs1 mgt1 strain (AID 161);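 note: 0% = growth of cultures given vehicle only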; settings: S. cerevisiae sgs1 mgt1 strain, at 50.0 µM, stronger effect = higher value
Outline: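 Growth of a repair-deficient yeast mutant was monitored after compound treatment and expressed as inhibition relative to vehicle-treated cultures.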

[4] = NCI Yeast Anticancer Drug Screen. Data for the cln2 rad14 strain (AID 165);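 note: 0% = growth equal to vehicle treated cultures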; settings: S. cerevisiae cln2 rad14 strain, at 50.0 µM, stronger effect = higher value
Outline: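 Growth inhibition, relative to vehicle-treated controls, is the read-out. The test organism is a yeast strain with defined genetic alterations, cln2 rad14.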

[5] = NCI Yeast Anticancer Drug Screen. Data for the bub3 strain (AID 167); settings: S. cerevisiae bub3 mutant strain, at 50.0 µM, stronger effect = higher value
Outline: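 Screening used yeast with an engineered genetic alteration affecting cell cycle control. Compound-exposed cultures were compared with vehicle cultures, and reduced growth was taken as inhibition.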

[6] = NCI Yeast Anticancer Drug Screen. Data for the mlh1 rad18 strain (AID 175); settings: S. cerevisiae mlh1 rad18 strain growth inhibition; at 50.0 µM; stronger effect = higher value
Outline: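 Cells of a genetically altered yeast strain, deficient in DNA damage repair, were treated with compound. Their growth was then compared with that of vehicle-treated cultures to give inhibition.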

For `O=P(Nc1cccc(Cl)c1)(Nc1cccc(Cl)c1)c1ccccc1`, which growth inhibition [1] is on record?
The growth inhibition was 96.8% (active).

And the growth inhibition [2]?
The growth inhibition was 74.1% (active).

And the growth inhibition [3]?
Its growth inhibition is 96.9% (active).

And the growth inhibition [4]?
The growth inhibition was 76.7% (active).

What about the growth inhibition [5] of the same compound?
The growth inhibition was 85.3% (active).

And the growth inhibition [6]?
The growth inhibition was 95.8% (active).

Which growth inhibition [1] does the source give for `Cc1ccc2nc3c(C)cc(=O)cc-3sc2c1` here?
Its growth inhibition is 41.1% (inactive).

What about the growth inhibition [2] of the same compound?
Its growth inhibition is 34.6% (inactive).

And the growth inhibition [3]?
The growth inhibition was 36.5% (inactive).

What about the growth inhibition [4] of the same compound?
Its growth inhibition is 44.9% (inactive).

And the growth inhibition [5]?
The growth inhibition was 74.5% (active).

And the growth inhibition [6]?
The growth inhibition was 43.6% (inactive).

Which growth inhibition [1] does the source give for `CCOC(=O)C1=NN(c2ccccc2)C(=O)/C1=C\N1C(=O)/C(=C/c2cccc(OC)c2O)SC1=S` here?
The growth inhibition was 30.5% (inactive).

What about the growth inhibition [2] of the same compound?
The growth inhibition was 8.55% (inactive).

And the growth inhibition [3]?
The growth inhibition was 31.6% (inactive).

What about the growth inhibition [4] of the same compound?
The growth inhibition was 20.4% (inactive).

What about the growth inhibition [5] of the same compound?
Its growth inhibition is -0.35% (inactive).

And the growth inhibition [6]?
Its growth inhibition is 21.6% (inactive).

Which results are given for `C/C(CC(=O)Nc1ccc(NC(=O)C/C(C)=N\NC(N)=O)cc1)=N/NC(N)=O`?
growth inhibition [1]: 3.5% (inactive); growth inhibition [2]: -23.9% (inactive); growth inhibition [3]: -4.65% (inactive); growth inhibition [4]: 11.1% (inactive); growth inhibition [5]: -14.1% (inactive); growth inhibition [6]: 6.75% (inactive)

For `Cc1c2n(c(=O)[nH]c1=O)C1OC(CO)C(N=[N+]=[N-])C1O2` (stereo unspecified), which growth inhibition [1] is on record?
The growth inhibition was -5.5% (inactive).

What about the growth inhibition [2] of the same compound?
The growth inhibition was -15.9% (inactive).

And the growth inhibition [3]?
The growth inhibition was -42% (inactive).

And the growth inhibition [4]?
Its growth inhibition is -12.3% (inactive).

What about the growth inhibition [5] of the same compound?
The growth inhibition was -39.2% (inactive).

And the growth inhibition [6]?
Its growth inhibition is -32.2% (inactive).

Which results are given for `Cc1cccc(C)c1NC(=S)N(CCC#N)C1CC(C)CC(C)(C)C1` (stereo unspecified)?
growth inhibition [1]: 3.45% (inactive); growth inhibition [2]: 4.35% (inactive); growth inhibition [3]: 19.6% (inactive); growth inhibition [4]: -2.8% (inactive); growth inhibition [5]: 19.9% (inactive); growth inhibition [6]: -20% (inactive)

Which growth inhibition [1] does the source give for `C=CCCC(C)N(C(=O)OC(C)(C)C)S(=O)(=O)c1ccc(C)cc1` (stereo unspecified) here?
The growth inhibition was 16.6% (inactive).

And the growth inhibition [2]?
The growth inhibition was -13.2% (inactive).

And the growth inhibition [3]?
Its growth inhibition is 4.85% (inactive).

What about the growth inhibition [4] of the same compound?
Its growth inhibition is -9.3% (inactive).

What about the growth inhibition [5] of the same compound?
The growth inhibition was -4% (inactive).

And the growth inhibition [6]?
The growth inhibition was 0.45% (inactive).

For `CC(=O)Nc1nc(C)c(CC/C=C/c2ccc([N+](=O)[O-])cc2)c(Cl)n1`, which growth inhibition [1] is on record?
Its growth inhibition is 8.9% (inactive).

What about the growth inhibition [2] of the same compound?
Its growth inhibition is 32.9% (inactive).

What about the growth inhibition [3] of the same compound?
Its growth inhibition is 38% (inactive).

What about the growth inhibition [4] of the same compound?
The growth inhibition was -6.35% (inactive).

And the growth inhibition [5]?
Its growth inhibition is 27.2% (inactive).

What about the growth inhibition [6] of the same compound?
The growth inhibition was 53% (inactive).

For `CCCCCCCCCc1ccc(COCCCC)cc1`, which growth inhibition [1] is on record?
Its growth inhibition is 21.9% (inactive).

What about the growth inhibition [2] of the same compound?
Its growth inhibition is 55.1% (inactive).

What about the growth inhibition [3] of the same compound?
The growth inhibition was 56.1% (inactive).

And the growth inhibition [4]?
The growth inhibition was 50.1% (inactive).

And the growth inhibition [5]?
The growth inhibition was 49.5% (inactive).

What about the growth inhibition [6] of the same compound?
The growth inhibition was 48.8% (inactive).

With `N#CCCN(C1=NN(C(=O)CC(=O)Nc2ccc(Cl)cc2)C(c2ccccc2)C1)c1ccc(Cl)cc1` (stereo unspecified) as the compound, how does the growth inhibition [1] read?
The growth inhibition was 14.3% (inactive).

And the growth inhibition [2]?
The growth inhibition was -13.7% (inactive).

What about the growth inhibition [3] of the same compound?
The growth inhibition was -17.6% (inactive).

And the growth inhibition [4]?
Its growth inhibition is 10.7% (inactive).

What about the growth inhibition [5] of the same compound?
Its growth inhibition is -5.55% (inactive).

And the growth inhibition [6]?
The growth inhibition was -8.35% (inactive).

For `CC1=C(OCCCl)C2CC1C1C(=O)N(c3ccccc3)C(=O)C21` (stereo unspecified), which growth inhibition [1] is on record?
The growth inhibition was -9.95% (inactive).

And the growth inhibition [2]?
Its growth inhibition is -29.1% (inactive).

What about the growth inhibition [3] of the same compound?
The growth inhibition was -1.85% (inactive).

What about the growth inhibition [4] of the same compound?
Its growth inhibition is -0.4% (inactive).

And the growth inhibition [5]?
Its growth inhibition is -4.9% (inactive).

And the growth inhibition [6]?
The growth inhibition was -4.75% (inactive).

For `CCN(CC)CCOC(c1ccccc1)c1ccccc1`, which growth inhibition [1] is on record?
The growth inhibition was 3.8% (inactive).

What about the growth inhibition [2] of the same compound?
The growth inhibition was -9.75% (inactive).

And the growth inhibition [3]?
The growth inhibition was -1.2% (inactive).

What about the growth inhibition [4] of the same compound?
The growth inhibition was -10.8% (inactive).

And the growth inhibition [5]?
Its growth inhibition is -0.05% (inactive).

And the growth inhibition [6]?
The growth inhibition was -11.8% (inactive).

For `CCOC(=O)c1ccc(NCc2cccc([N+](=O)[O-])c2)cc1`, which growth inhibition [1] is on record?
The growth inhibition was 10.2% (inactive).

What about the growth inhibition [2] of the same compound?
The growth inhibition was -18.5% (inactive).

What about the growth inhibition [3] of the same compound?
Its growth inhibition is 10.4% (inactive).

And the growth inhibition [4]?
The growth inhibition was 0.45% (inactive).

And the growth inhibition [5]?
The growth inhibition was 73.8% (active).

What about the growth inhibition [6] of the same compound?
Its growth inhibition is 31.6% (inactive).

For `COc1cc(/C=N\N=C(/C)c2ccc(C)cc2C)cc(OC)c1OC`, which growth inhibition [1] is on record?
The growth inhibition was 21.4% (inactive).

And the growth inhibition [2]?
The growth inhibition was 23.1% (inactive).

What about the growth inhibition [3] of the same compound?
The growth inhibition was 24.8% (inactive).

And the growth inhibition [4]?
Its growth inhibition is 22.9% (inactive).

What about the growth inhibition [5] of the same compound?
The growth inhibition was 24.9% (inactive).

And the growth inhibition [6]?
The growth inhibition was 24.6% (inactive).

What does the source list for `CC(C)=CC(Cc1ccccc1)S(=O)(=O)c1nc2ccccc2s1` (stereo unspecified)?
growth inhibition [1]: 8.8% (inactive); growth inhibition [2]: 33.4% (inactive); growth inhibition [3]: 12.1% (inactive); growth inhibition [4]: 9.4% (inactive); growth inhibition [5]: 31.2% (inactive); growth inhibition [6]: -16.9% (inactive)

Which results are given for `O=c1oc2ccccc2c(=O)n1O`?
growth inhibition [1]: 65.8% (inactive); growth inhibition [2]: 10.3% (inactive); growth inhibition [3]: 10.1% (inactive); growth inhibition [4]: 9.4% (inactive); growth inhibition [5]: 30.1% (inactive); growth inhibition [6]: 43.1% (inactive)

With `CC(=O)Nc1c(F)cc(F)cc1[N+](=O)[O-]` as the compound, how does the growth inhibition [1] read?
The growth inhibition was -28.4% (inactive).

What about the growth inhibition [2] of the same compound?
The growth inhibition was -3.4% (inactive).

And the growth inhibition [3]?
Its growth inhibition is -12.4% (inactive).

And the growth inhibition [4]?
Its growth inhibition is -16.8% (inactive).

And the growth inhibition [5]?
Its growth inhibition is -18.8% (inactive).

What about the growth inhibition [6] of the same compound?
The growth inhibition was 10.3% (inactive).

What does the source list for `CN1C(=S)CSc2ccccc21`?
growth inhibition [1]: -8.5% (inactive); growth inhibition [2]: -4% (inactive); growth inhibition [3]: -11.3% (inactive); growth inhibition [4]: 26% (inactive); growth inhibition [5]: -9.75% (inactive); growth inhibition [6]: 1.85% (inactive)

Which results are given for `O=C([O-])c1ccc2c(c1)-c1nc-2nc2[n-]c(nc3nc(nc4[n-]c(n1)c1ccc(C(=O)[O-])cc41)-c1ccc(C(=O)[O-])cc1-3)c1ccc(C(=O)[O-])cc21.[Gd+3].[K+]`?
growth inhibition [1]: -12.8% (inactive); growth inhibition [2]: -11.1% (inactive); growth inhibition [3]: -11.8% (inactive); growth inhibition [4]: 23.6% (inactive); growth inhibition [5]: 18% (inactive); growth inhibition [6]: -12.1% (inactive)

For `Cc1cccc(-n2cccc2)c1`, which growth inhibition [1] is on record?
Its growth inhibition is -1.6% (inactive).

What about the growth inhibition [2] of the same compound?
Its growth inhibition is -13.8% (inactive).

And the growth inhibition [3]?
The growth inhibition was 4.8% (inactive).

What about the growth inhibition [4] of the same compound?
Its growth inhibition is -10.7% (inactive).

What about the growth inhibition [5] of the same compound?
Its growth inhibition is -16.3% (inactive).

What about the growth inhibition [6] of the same compound?
Its growth inhibition is 4.75% (inactive).

With `O=NC1CCCCC1Cl` (stereo unspecified) as the compound, how does the growth inhibition [1] read?
The growth inhibition was 3% (inactive).

And the growth inhibition [2]?
The growth inhibition was -4.15% (inactive).

And the growth inhibition [3]?
Its growth inhibition is 4.6% (inactive).

What about the growth inhibition [4] of the same compound?
Its growth inhibition is -4.45% (inactive).

And the growth inhibition [5]?
The growth inhibition was 7.05% (inactive).

And the growth inhibition [6]?
The growth inhibition was 2.55% (inactive).
